Numbering of substitutions follows the chain as printed; changes in the protein carry UniProt numbers. The full ranking holds about 16,000 sequences; the median of “ka relative to ugcaugu” is about 0.096, and the highest 2% start at about 0.35. This is one part of a sample in which the highest values are shown more often than they occur.
T1: RBFOX1 RRM RbFoxmut (Fox-RRM*) (Homo sapiens, UniProt Q9NWB1 109-208, R118D;E147R;N151S;E152T)
T1 sequence: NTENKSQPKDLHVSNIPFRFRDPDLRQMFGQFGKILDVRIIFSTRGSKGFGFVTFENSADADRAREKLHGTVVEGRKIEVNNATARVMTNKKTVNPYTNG

B1: CCAAUUG (DNA:RNA)
RNA: GGGAGACCGGAAUUCAGAUUGUCCCCAAUUGUUAAAUCCCGUCGUAGCCACCA
DNA 1: CAATCTGAATTCCGGTCTCCC
DNA 2: TGGTGGCTACGACGGGATT
B2: GUGGUAG (DNA:RNA)
RNA: B1 RNA with C25G, C26U, A27G, A28G, U30A
DNA 1: CAATCTGAATTCCGGTCTCCC
DNA 2: TGGTGGCTACGACGGGATT
B3: UUUUCUG (DNA:RNA)
RNA: B1 RNA with C25U, C26U, A27U, A28U, U29C
DNA 1: CAATCTGAATTCCGGTCTCCC
DNA 2: TGGTGGCTACGACGGGATT
B4: UCCUCCG (DNA:RNA)
RNA: B1 RNA with C25U, A27C, A28U, U29C, U30C
DNA 1: CAATCTGAATTCCGGTCTCCC
DNA 2: TGGTGGCTACGACGGGATT
B5: GCCCAGU (DNA:RNA)
RNA: B1 RNA with C25G, A27C, A28C, U29A, U30G, G31U
DNA 1: CAATCTGAATTCCGGTCTCCC
DNA 2: TGGTGGCTACGACGGGATT
B6: CGGGGGG (DNA:RNA)
RNA: B1 RNA with C26G, A27G, A28G, U29G, U30G
DNA 1: CAATCTGAATTCCGGTCTCCC
DNA 2: TGGTGGCTACGACGGGATT
B7: CGGGUUG (DNA:RNA)
RNA: B1 RNA with C26G, A27G, A28G
DNA 1: CAATCTGAATTCCGGTCTCCC
DNA 2: TGGTGGCTACGACGGGATT
B8: GGGUCCG (DNA:RNA)
RNA: B1 RNA with C25G, C26G, A27G, A28U, U29C, U30C
DNA 1: CAATCTGAATTCCGGTCTCCC
DNA 2: TGGTGGCTACGACGGGATT
B9: CGGGUCG (DNA:RNA)
RNA: B1 RNA with C26G, A27G, A28G, U30C
DNA 1: CAATCTGAATTCCGGTCTCCC
DNA 2: TGGTGGCTACGACGGGATT
B10: GGGGUUG (DNA:RNA)
RNA: B1 RNA with C25G, C26G, A27G, A28G
DNA 1: CAATCTGAATTCCGGTCTCCC
DNA 2: TGGTGGCTACGACGGGATT
B11: CACCGGG (DNA:RNA)
RNA: B1 RNA with C26A, A27C, A28C, U29G, U30G
DNA 1: CAATCTGAATTCCGGTCTCCC
DNA 2: TGGTGGCTACGACGGGATT
B12: GGGUUGA (DNA:RNA)
RNA: B1 RNA with C25G, C26G, A27G, A28U, U30G, G31A
DNA 1: CAATCTGAATTCCGGTCTCCC
DNA 2: TGGTGGCTACGACGGGATT
B13: GGGGUCG (DNA:RNA)
RNA: B1 RNA with C25G, C26G, A27G, A28G, U30C
DNA 1: CAATCTGAATTCCGGTCTCCC
DNA 2: TGGTGGCTACGACGGGATT
B14: GUCGGGG (DNA:RNA)
RNA: B1 RNA with C25G, C26U, A27C, A28G, U29G, U30G
DNA 1: CAATCTGAATTCCGGTCTCCC
DNA 2: TGGTGGCTACGACGGGATT
B15: GGGUUAA (DNA:RNA)
RNA: B1 RNA with C25G, C26G, A27G, A28U, U30A, G31A
DNA 1: CAATCTGAATTCCGGTCTCCC
DNA 2: TGGTGGCTACGACGGGATT
B16: CGGUUGA (DNA:RNA)
RNA: B1 RNA with C26G, A27G, A28U, U30G, G31A
DNA 1: CAATCTGAATTCCGGTCTCCC
DNA 2: TGGTGGCTACGACGGGATT
B17: GGGGGGG (DNA:RNA)
RNA: B1 RNA with C25G, C26G, A27G, A28G, U29G, U30G
DNA 1: CAATCTGAATTCCGGTCTCCC
DNA 2: TGGTGGCTACGACGGGATT
B18: UAAGAGC (DNA:RNA)
RNA: B1 RNA with C25U, C26A, A28G, U29A, U30G, G31C
DNA 1: CAATCTGAATTCCGGTCTCCC
DNA 2: TGGTGGCTACGACGGGATT
B19: GACCGCG (DNA:RNA)
RNA: B1 RNA with C25G, C26A, A27C, A28C, U29G, U30C
DNA 1: CAATCTGAATTCCGGTCTCCC
DNA 2: TGGTGGCTACGACGGGATT
B20: GCACUUC (DNA:RNA)
RNA: B1 RNA with C25G, A28C, G31C
DNA 1: CAATCTGAATTCCGGTCTCCC
DNA 2: TGGTGGCTACGACGGGATT

What follows are binders tested against T1, RBFOX1 RRM RbFoxmut (Fox-RRM*) (assay: EMSA; HiTS-Eq, 1 nM pool, 10 min; buffer printed only for the single-RNA assays: 10 mM Tris pH 7.5, 150 mM NaCl, 3.4 mM EDTA, 0.001% NP-40, 30 C). Details: tags: His6 N-terminal (pET28a); label: 5' 32P.
Procedure, shortened: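 Relative association constants, normalised to the cognate motif, were derived by comparing read counts of each RNA species with those of the control reaction. The RNA sequenced was the free fraction, separated by 8% native PAGE after a 10 min equilibration in 50 µL of 1 nM 5′-radiolabelled RNA (7 randomized nucleotides) with increasing concentrations of purified wild-type or mutant RbFox RRM.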

Binder	binding signal
B1	0.0976 KA relative to UGCAUGU
B2	0.181 KA relative to UGCAUGU
B3	0.0689 KA relative to UGCAUGU
B4	0.0609 KA relative to UGCAUGU
B5	0.102 KA relative to UGCAUGU
B6	0.0805 KA relative to UGCAUGU
B7	0.66 KA relative to UGCAUGU
B8	0.238 KA relative to UGCAUGU
B9	0.259 KA relative to UGCAUGU
B10	0.609 KA relative to UGCAUGU
B11	0.0671 KA relative to UGCAUGU
B12	0.356 KA relative to UGCAUGU
B13	0.357 KA relative to UGCAUGU
B14	0.101 KA relative to UGCAUGU
B15	0.0954 KA relative to UGCAUGU
B16	0.139 KA relative to UGCAUGU
B17	0.0675 KA relative to UGCAUGU
B18	0.0654 KA relative to UGCAUGU
B19	0.101 KA relative to UGCAUGU
B20	0.0473 KA relative to UGCAUGU

Reference: paper PMC9911399, “Two distinct binding modes provide the RNA-binding protein RbFox with extraordinary sequence specificity”
